{"source": "paper PMC5540273", "about": "(PLoS ONE, 2017);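 also: KINOMEscan kinase panel screen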"}
{"test_system": "AURKC", "details": "concentration: 1 μM, replicates: in singlicate; n = 1", "units": {"%Inh": "%"}}
{"smiles": "Cc1ccc(NC(=O)c2cccc(C#N)c2)cc1-c1ccc(C(=O)Nc2ccncc2)cc1", "note": "[GSK1398463]", "%Inh": 6}
{"smiles": "CS(=O)(=O)CCNCc1ccc(-c2ccc3ncnc(Nc4ccc(OCc5ccccc5)c(Cl)c4)c3c2)o1.Cl", "note": "[GW574783]", "%Inh": 2}
{"smiles": "Fc1ccc(-c2ncn(CCCNCc3ccccc3)c2-c2ccncc2)cc1", "%Inh": 0}
{"smiles": "CCc1nc(-c2cccc(C)c2)c(-c2ccnc(NC(=O)c3ccccc3)c2)s1", "%Inh": 0}
{"smiles": "c1ccc(-c2ccc3c(-c4ccnc(Nc5ccc6c(c5)OCCO6)n4)cnn3n2)cc1", "note": "[GW818941]", "%Inh": 26}
{"smiles": "CSc1ccc(NC2=C(c3ccccc3Cl)C(=O)NC2=O)cc1", "note": "[SB-342411]", "%Inh": 13}
{"smiles": "FC(F)(F)c1ccc(-c2cc(-c3c[nH]nc3-c3ccccn3)ccn2)cc1", "note": "[GW599550]", "%Inh": 14}
{"smiles": "COc1ccc(NC(=O)Nc2ccc(C)c(-c3ccc(C(=O)Nc4ccncc4)cc3)c2)cc1", "note": "[GSK1398475]", "%Inh": 0}
{"smiles": "Fc1ccc(Nc2nccc(-c3c(-c4ccc(Cl)cc4)nn4ncccc34)n2)cc1F", "note": "[GW829058]", "%Inh": 0}
{"smiles": "Cn1cc(-c2ccc3c(c2)CCN3C(=O)Cc2cccc(C(F)(F)F)c2)c2c(N)ncnc21", "note": "[GSK2606414]", "%Inh": 29}
{"smiles": "O=C(CCO)NCCn1ccc2ncnc(Nc3ccc(Oc4cccc(C(F)(F)F)c4)c(Cl)c3)c21", "%Inh": 0}
{"smiles": "CNc1nccc(-c2c(-c3ccc(F)cc3)ncn2CCCN2CCOCC2)n1", "note": "[SB-222516]", "%Inh": 21}
{"smiles": "COC(=O)c1cccc(NC(=O)NCCNc2ccnc(Nc3ccc(F)cc3)n2)c1", "note": "[GSK1379883]", "%Inh": 32}
